Activity calls are given as the source filed them.

Here are results for 9 molecules from PubChem BioAssay.

Assay [1] can be described thus: optical density shifts of acrAB sulA E. coli – strain DRC41, OD650, 48 h, E. coli filamentation inducer project, primary screen (AID 1152).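 Note: E. coli MC1000 strain DRC41 lacking acrAB efflux pump and sulA.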 Conditions: higher = more signal, called active from +8 up or from −8 down.
Assay [2] is described as follows: probe aLefty1 binding on compound microarray – biochemical, small-molecule microarray, 635/667 nm fluorescence, primary screen (AID 1153).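 Note: score merges spot fluorescence with signal-to-noise ratio from the scanned slide images.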 Conditions: higher = more signal.
Assay [3] can be described thus: plasmodial surface anion channel blockers, osmotic lysis – cell-based, P. falciparum Indochina, OD700, 1 h, primary screen (AID 1154). Particulars: P. falciparum Indochina infected RBC osmotic lysis, higher = more signal, called active from +8 up or from −8 down.
Assay [4] can be described thus: plasmodial surface anion channel blockers, osmotic lysis – cell-based, P. falciparum Indochina, OD700, 2 h, primary screen (AID 1155).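 Note: lysis reports solute entry through the parasite surface anion channel PSAC.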 Particulars: P. falciparum Indochina infected erythrocytes, higher = more signal, called active from +8 up or from −8 down.
Assay [5] is described as follows: changes in parasitized red cell lysis, either direction – P. falciparum Indochina, OD700, 3 h, PSAC antagonist project, primary screen (AID 1156). Conditions: P. falciparum-infected erythrocytes, osmotic lysis, higher = more signal, called active from +8 up or from −8 down.
A short description of assay [6]: plasmodial surface anion channel blockers, osmotic lysis – cell-based, P. falciparum Indochina, OD700, 18 h, primary screen (AID 1157). Particulars: P. falciparum Indochina infected erythrocytes, osmotic lysis OD700, 18 h; higher = more signal, called active from +8 up or from −8 down.
The nature of assay [7]: S6 kinase pathway phospho-S6 level changes – cell-based, A549, cytoblot, luminescence, serum-stimulated, primary screen (AID 1158).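 Note: serum-stimulated A549 lung adenocarcinoma cells; signal is phosphorylated S6 detected by cytoblot immunostaining with HRP secondary.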 Particulars: 5 h, higher = more signal.
The target of assay [8] is NADPH oxidase 2 (Homo sapiens) (UniProt P04839). The assay is described as follows: compounds shifting NOX2 Amplex Red fluorescence – cell-based, HEK293-NOX2, PMA-stimulated, NOX inhibitor project, primary screen (AID 1159). Note: test concentration not given here. Conditions: 45 min, higher = more signal, called active from +8 up or from −8 down.
Assay [9] deals with NADPH oxidase 4 (Homo sapiens) (UniProt Q9NPH5). The assay is described as follows: compounds shifting NOX4 Amplex Red fluorescence – cell-based, HEK293-NOX4, tetracycline-induced, NOX inhibitor project, primary screen (AID 1160). Conditions: HEK293-NOX4, Amplex Red H2O2 fluorescence, 45 min; higher = more signal, called active from +8 up or from −8 down.
Assay [10] deals with NADPH oxidase 5 (Homo sapiens) (UniProt Q96PH1). The assay is described as follows: compounds shifting NOX5 Amplex Red fluorescence – cell-based, HEK293-NOX5, NOX inhibitor project, primary screen (AID 1161). Conditions: HEK293-NOX5, ionomycin, 45 min, higher = more signal.
A short description of assay [11]: compound effects on lung adenocarcinoma cell viability – A549, calcein-AM fluorescence, 48 h, basal, profiling panel (AID 1162). Note: test concentration not given here. Particulars: higher = more signal.
Assay [12] is described as follows: compound effects on differentiated 3T3-L1 adipocyte viability – cell-based, 3T3-L1 adipocytes, calcein-AM fluorescence, 48 h, basal, profiling panel (AID 1163). Note: test concentration not given here. Particulars: 3T3-L1 adipocytes viability, higher = more signal.
The nature of assay [13]: compound effects on hepatocellular carcinoma cell viability – HepG2, calcein-AM fluorescence, 48 h, basal, profiling panel (AID 1164). Note: test concentration not given here. Conditions: higher = more signal.
A short description of assay [14]: compound effects on multiple myeloma cell viability – MM1S, calcein-AM fluorescence, 48 h, basal, profiling panel (AID 1165). Note: test concentration not given here. Conditions: higher = more signal.
Assay [15] in a line: calcein-AM signal in unstimulated myeloma cells – cell-based, calcein-AM fluorescence, 48 h, PK04 Diversity Set, profiling panel (AID 1166).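 Note: cells grown under basal conditions without added stimulus; test concentration not given here.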 Particulars: RPMI8226 myeloma viability, higher = more signal.
Assay [16] is described as follows: JC-1 mitochondrial signal, unstimulated HepG2 cells – cell-based, JC-1 fluorescence, 24 h, 100 nL compound, profiling panel (AID 1167). Note: test concentration not given here. Particulars: HepG2 mitochondrial potential, higher = more signal.
A short description of assay [17]: JC-1 mitochondrial signal, unstimulated adipocytes – cell-based, JC-1 fluorescence, 3T3-L1 adipocytes, 24 h, 100 nL compound, profiling panel (AID 1168). Note: test concentration not given here. Particulars: JC-1 mitochondrial fluorescence, higher = more signal, called active from +8 up or from −8 down.
Assay [18] can be described thus: JC-1 mitochondrial signal, unstimulated myeloma cells – cell-based, JC-1 fluorescence, RPMI8226, 24 h, 100 nL compound, profiling panel (AID 1169). Note: test concentration not given here. Conditions: JC-1 mitochondrial potential fluorescence, higher = more signal.
Assay [19] is described as follows: JC-1 mitochondrial signal, unstimulated MM1S myeloma – cell-based, JC-1 fluorescence, 24 h, 100 nL compound, profiling panel (AID 1170). Note: test concentration not given here. Conditions: MM1S mitochondrial potential, higher = more signal.
Assay [20] in a line: resazurin metabolic signal in A549 cells – cell-based, resazurin fluorescence, 24 h, PK04 Diversity Set, profiling panel (AID 1171). Note: test concentration not given here. Particulars: A549 viability, higher = more signal, called active from +8 up or from −8 down. Background: The colour change of resazurin is a common sign of viable cells or microbes.

Sequence of NADPH oxidase 2 (Homo sapiens) (P04839 whole entry, looked up): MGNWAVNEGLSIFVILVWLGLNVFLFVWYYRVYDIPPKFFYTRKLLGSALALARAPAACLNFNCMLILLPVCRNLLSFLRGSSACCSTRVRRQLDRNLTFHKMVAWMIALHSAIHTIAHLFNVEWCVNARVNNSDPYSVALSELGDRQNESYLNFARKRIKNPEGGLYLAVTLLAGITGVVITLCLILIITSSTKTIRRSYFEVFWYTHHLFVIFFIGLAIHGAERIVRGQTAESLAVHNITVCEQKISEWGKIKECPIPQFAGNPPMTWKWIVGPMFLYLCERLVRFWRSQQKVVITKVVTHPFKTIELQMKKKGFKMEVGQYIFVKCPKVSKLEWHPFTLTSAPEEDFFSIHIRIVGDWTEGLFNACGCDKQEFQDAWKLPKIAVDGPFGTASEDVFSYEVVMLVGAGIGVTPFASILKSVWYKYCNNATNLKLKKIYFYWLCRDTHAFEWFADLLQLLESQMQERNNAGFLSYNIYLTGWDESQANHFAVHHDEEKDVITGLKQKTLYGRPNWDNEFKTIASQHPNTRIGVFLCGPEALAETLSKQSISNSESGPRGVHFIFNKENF
Sequence of NADPH oxidase 4 (Homo sapiens) (Q9NPH5 whole entry, looked up): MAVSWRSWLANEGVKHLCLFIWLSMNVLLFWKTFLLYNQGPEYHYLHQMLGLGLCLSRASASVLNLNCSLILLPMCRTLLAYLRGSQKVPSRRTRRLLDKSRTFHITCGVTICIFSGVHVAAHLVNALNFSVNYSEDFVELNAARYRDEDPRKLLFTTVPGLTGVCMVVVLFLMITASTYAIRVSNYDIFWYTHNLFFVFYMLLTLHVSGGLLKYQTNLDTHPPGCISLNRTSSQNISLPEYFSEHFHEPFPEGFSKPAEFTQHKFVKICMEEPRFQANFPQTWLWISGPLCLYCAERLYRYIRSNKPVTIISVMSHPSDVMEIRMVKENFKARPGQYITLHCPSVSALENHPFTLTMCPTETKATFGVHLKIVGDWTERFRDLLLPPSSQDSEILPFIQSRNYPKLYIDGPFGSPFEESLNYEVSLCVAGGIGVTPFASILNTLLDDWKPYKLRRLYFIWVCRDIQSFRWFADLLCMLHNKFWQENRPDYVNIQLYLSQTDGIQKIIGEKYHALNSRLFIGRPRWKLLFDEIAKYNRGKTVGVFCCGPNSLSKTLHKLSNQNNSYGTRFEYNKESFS
Sequence of NADPH oxidase 5 (Homo sapiens) (Q96PH1 whole entry, looked up): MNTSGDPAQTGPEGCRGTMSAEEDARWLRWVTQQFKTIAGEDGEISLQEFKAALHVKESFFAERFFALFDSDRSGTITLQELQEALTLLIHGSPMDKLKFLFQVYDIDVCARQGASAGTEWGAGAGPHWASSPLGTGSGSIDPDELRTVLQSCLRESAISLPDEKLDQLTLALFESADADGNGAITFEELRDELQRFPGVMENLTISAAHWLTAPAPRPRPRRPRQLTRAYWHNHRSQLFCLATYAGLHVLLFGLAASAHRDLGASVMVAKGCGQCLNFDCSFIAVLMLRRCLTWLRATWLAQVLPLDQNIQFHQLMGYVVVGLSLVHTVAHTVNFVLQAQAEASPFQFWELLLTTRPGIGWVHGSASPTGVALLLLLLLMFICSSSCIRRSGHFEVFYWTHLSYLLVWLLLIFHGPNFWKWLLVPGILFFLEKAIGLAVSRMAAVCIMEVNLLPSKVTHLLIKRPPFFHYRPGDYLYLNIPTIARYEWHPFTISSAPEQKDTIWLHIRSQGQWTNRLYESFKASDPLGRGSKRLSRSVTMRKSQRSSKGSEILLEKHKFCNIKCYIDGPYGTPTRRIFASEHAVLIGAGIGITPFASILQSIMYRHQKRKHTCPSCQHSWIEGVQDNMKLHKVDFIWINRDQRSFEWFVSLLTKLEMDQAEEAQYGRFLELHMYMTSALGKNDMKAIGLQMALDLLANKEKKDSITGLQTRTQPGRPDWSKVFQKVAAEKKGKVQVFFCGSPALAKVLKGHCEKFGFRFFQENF

As to `CC(C)N1C(=O)[C@@]2(Cc3ccccc31)c1ccccc1C(=O)N(Cc1ccccc1Cl)[C@H]2c1ccc(CO)cc1`, the z-score in assay [1] is 0.581 (inactive); in assay [3] it was -0.0086 (inactive); in assay [4], -0.513 (inactive); in assay [5], 1.23 (inactive); in assay [6] it was -1.78 (inactive); in assay [7], 1.17. The z-score is 0.16 (inactive) in assay [8]; 0.946 (inactive) in assay [9]; 1.04 in assay [10]; 1.02 in [11]; -0.24 in [12]; -0.921 in assay [13]. The z-score in assay [14] was -1.58; in assay [15], -0.238; in assay [16] it was 0.407; in [17], 0.111 (inactive); in assay [18], 0.115; in [19], -1.76. Besides, the z-score in assay [20] is 0.458 (inactive). In assay [2], this molecule came in with a composite z-score of -0.17.
Take `NC(=O)NCC#Cc1ccc2c(c1)[C@]1(C(=O)N2)[C@H](C(=O)Nc2nc3ccccc3s2)[C@H]2C(=O)O[C@H](c3ccccc3)[C@H](c3ccccc3)N2[C@@H]1c1ccccc1OCCO`: the z-score in [1] is 1.07 (inactive); in assay [3] it was 1.39 (inactive); in assay [4], 0.831 (inactive); in [5], 1.18 (inactive); in [6] it was -0.247 (inactive); in assay [7], 1.76. The z-score in assay [8] was 0.643 (inactive); in assay [9], -0.228 (inactive); in assay [10], -3.4; in [11] it was -0.38; in assay [12], 2.01; in assay [13], 0.374. For the same molecule, the z-score in assay [14] was -0.513; in assay [15], -1.12; in assay [16], -3.23; in assay [17], 2.92 (inactive); in assay [18], -0.517; in assay [19], -0.815. Moreover, the z-score in assay [20] was 0.28 (inactive). The composite z-score in [2] turned out to be 1.33.
With `NCCCCCCNC(=O)[C@@H]1C[C@@H]2C(=O)NCC(=O)N2[C@@H]1c1ccc(O)cc1`, the z-score is 0.812 (inactive) in assay [1]; 0.846 (inactive) in assay [3]; 1.04 (inactive) in [4]; 4.22 (inactive) in assay [5]; 0.497 (inactive) in [6]; 0.257 in assay [7]. Besides, the z-score in assay [8] was -0.302 (inactive); in [9], 0.4 (inactive); in assay [10], 0.182; in assay [11], -1.17; in assay [12], 0.544; in assay [13], -1.07. Further, the z-score is 0.307 in assay [14]; 0.0172 in [15]; -0.479 in [16]; 0.172 (inactive) in assay [17]; -0.796 in assay [18]; -0.365 in [19]. Besides, in assay [20], the z-score was -0.368 (inactive). Besides, the composite z-score in assay [2] was -0.0126.
With `COCCOC(=O)N1C(=O)[C@@]2(c3cc(C#CCCO)ccc31)[C@H](C(N)=O)[C@H]1C(=O)O[C@H](c3ccccc3)[C@H](c3ccccc3)N1[C@@H]2c1ccc(O)cc1`, the z-score in assay [1] is -0.903 (inactive); in [3] it was 2.44 (inactive); in assay [4] it was 0.213 (inactive); in assay [5] it was -0.458 (inactive); in [6], -0.0317 (inactive); in assay [7], -0.237. Also, the z-score in [8] was 0.463 (inactive); in [9], 0.561 (inactive); in assay [10], 0.728; in assay [11], -0.272; in assay [12] it was 0.24; in assay [13] it was -0.05. Also, the z-score in assay [14] was 0.0119; in assay [15] it was -1.2; in assay [16], -0.537; in [17], -0.142 (inactive); in [18] it was -0.105; in [19], 0.0477. Moreover, the z-score in assay [20] is -0.3 (inactive). This molecule displayed a composite z-score in [2] of -0.15.
On to `O=C(N1CCCCC1)[C@]1(Cc2ccccc2)N=C(c2ccc(OCCCO)cc2)O[C@@H]1c1ccccc1`, for which the z-score in [1] was -0.834 (inactive); in assay [3], 28 (active); in [4], 20.6 (active); in assay [5], 0.696 (inactive); in assay [6], 1.28 (inactive); in assay [7], 2.33. In addition, the z-score in assay [8] is -2.82 (inactive); in assay [9], -1.37 (inactive); in assay [10], -1.7; in [11], -1.69; in assay [12] it was 1.16; in [13] it was -2.04. Moreover, the z-score was -3.35 in assay [14]; -4.43 in [15]; -1.06 in assay [16]; -0.515 (inactive) in [17]; -1.26 in assay [18]; -2.03 in assay [19]. Also, in assay [20], the z-score is 0.528 (inactive). Moreover, the composite z-score in [2] came to 0.446.
As to `C=CCC(OC(C)=O)[C@@H]1[C@@H](N(Cc2ccc(-c3ccccc3)cc2)C(=O)Cc2ccc(OC)cc2)c2cc(OCCCO)ccc2N1C(=O)Cc1ccc2ccccc2c1` (stereo not given in full), the z-score is -0.59 (inactive) in [1]; 0.747 (inactive) in assay [3]; 0.314 (inactive) in assay [4]; 0.198 (inactive) in assay [5]; 0.186 (inactive) in assay [6]; -0.185 in [7]. Further, the z-score is 0.304 (inactive) in [8]; 1.09 (inactive) in assay [9]; 1.35 in assay [10]; 0.247 in assay [11]; 0.358 in assay [12]; 0.71 in [13]. The z-score in [14] is -0.391; in assay [15] it was -0.252; in assay [16], 1.25; in assay [17] it was -1.73 (inactive); in assay [18], 0.158; in assay [19] it was 0.338. Further, in [20], the z-score was -0.599 (inactive). The same molecule registered a composite z-score in [2] of -0.0654.
On to `CCC(CC)C(O)C1C=CC2C(=O)NC(=O)C2N1Nc1ccc(Cl)cc1Cl` (stereo not given), for which the z-score in assay [1] is -1.69 (inactive); in [3], 1.55 (inactive); in assay [4] it was 0.65 (inactive); in assay [5], 0.0089 (inactive); in assay [6], 1.24 (inactive); in [7] it was -1.5. For the same molecule, the z-score in [8] is -0.017 (inactive); in [9], -4.41 (inactive); in assay [10], -2.93; in assay [11], -1.36; in assay [12], -0.326; in assay [13] it was -0.751. The z-score is -1.38 in assay [14]; -0.82 in assay [15]; -2.18 in [16]; -0.446 (inactive) in [17]; -0.661 in assay [18]; -0.246 in assay [19]. In addition, the z-score in [20] was -0.929 (inactive). In assay [2], this molecule showed a composite z-score of 0.348.
On to `CN(C)CCCCCCNC(=O)[C@H]1C[C@H]2C(=O)N[C@@H](CCCCN)C(=O)N2[C@H]1c1cccc(OCCO)c1`, for which the z-score is -0.497 (inactive) in assay [1]; 2.2 (inactive) in [3]; 0.192 (inactive) in assay [4]; 0.32 (inactive) in assay [5]; 0.229 (inactive) in [6]; -0.268 in assay [7]. Also, the z-score in assay [8] was 1.65 (inactive); in assay [9], 1.03 (inactive); in assay [10], 1.24; in assay [11] it was -0.214; in assay [12], 0.414; in assay [13], -0.458. In addition, the z-score in assay [14] is -0.371; in assay [15], -0.497; in [16], 0.272; in [17], 0.587 (inactive); in assay [18], -0.636; in assay [19] it was 0.358. Also, the z-score in [20] is -0.0439 (inactive). In [2], this molecule came in with a composite z-score of 2.71.
For `CC(C)CNC(=O)[C@@]1(Cc2ccccc2I)c2ccccc2C(=O)N(C2CCCCC2)[C@H]1c1ccc(CO)cc1`, the z-score is -0.664 (inactive) in assay [1]; 3.85 (inactive) in assay [3]; 0.198 (inactive) in assay [4]; 2.26 (inactive) in assay [5]; 0.183 (inactive) in assay [6]; -0.141 in assay [7]. In addition, the z-score is -0.394 (inactive) in assay [8]; 0.839 (inactive) in assay [9]; 0.184 in assay [10]; -0.175 in [11]; -0.316 in assay [12]; -0.762 in [13]. In addition, the z-score in [14] is -1.45; in [15], -2.39; in assay [16], -0.396; in [17], -0.485 (inactive); in [18], -0.594; in assay [19] it was -0.213. Besides, in assay [20], the z-score is 0.623 (inactive). The composite z-score in assay [2] stood at 0.257.
